Compounds with a hit are over-represented: about 2.2% of the library has one in this group of screens.
PLCg1 inh – PLC-gamma1 enzyme inhibitors, primary screen, biochemical, fluorescence, purified enzyme | fluorogenic substrate | inhibition, % at 12.2 µM | 0.84% of 370,000 active | AID 720700, 2013 | 1-phosphatidylinositol 4,5-bisphosphate phosphodiesterase gamma-1 (Homo sapiens), P19174; in the data active = inhibition above about 9.5%
GC-B act – human GC-B receptor activators, primary screen, HEK293 GC-B cells, cGMP TR-FRET, EC30 CNP; Atrial natriuretic peptide receptor 2 (Homo sapiens), P20594; 0% at EC30 CNP, 100% saturating CNP; activation, % at 10 µM; 0.11% of 370,000 active;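 active = activation at 10 µM reaching about 35% in either raw or pattern-adjusted values, limit read from the data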
Rce1 inhib – yeast Rce1p protease inhibitors, primary screen, biochemical, fluorescence, cell-free homogeneous. 0.27% of 290,000 active. yeast membranes, quenched prenylated peptide cleavage fluorescence. AID 2563, 2010. CAAX prenyl protease 2 (Saccharomyces cerevisiae (strain ATCC 204508 / S288c)), Q03530. calls only;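 active = fall in fluorescence gain of 50% or more versus controls, with final raw signal at or below 3038400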;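 note: plate controls were neutral control wells for no effect and wells lacking membranes for full effect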
PLC-beta3 inh – human PLC-beta3 inhibitors, primary screen, biochemical, fluorescence | AID 720704, 2013 | 0.18% of 370,000 active | inhibition, % at 12.2 µM | Purified PLC-beta3, fluorogenic substrate; in the data active = inhibition above about 11%;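 note: 0% = median of compound wells on plate and 100% = full blocker control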
Target sequence (Q01970 whole entry, looked up): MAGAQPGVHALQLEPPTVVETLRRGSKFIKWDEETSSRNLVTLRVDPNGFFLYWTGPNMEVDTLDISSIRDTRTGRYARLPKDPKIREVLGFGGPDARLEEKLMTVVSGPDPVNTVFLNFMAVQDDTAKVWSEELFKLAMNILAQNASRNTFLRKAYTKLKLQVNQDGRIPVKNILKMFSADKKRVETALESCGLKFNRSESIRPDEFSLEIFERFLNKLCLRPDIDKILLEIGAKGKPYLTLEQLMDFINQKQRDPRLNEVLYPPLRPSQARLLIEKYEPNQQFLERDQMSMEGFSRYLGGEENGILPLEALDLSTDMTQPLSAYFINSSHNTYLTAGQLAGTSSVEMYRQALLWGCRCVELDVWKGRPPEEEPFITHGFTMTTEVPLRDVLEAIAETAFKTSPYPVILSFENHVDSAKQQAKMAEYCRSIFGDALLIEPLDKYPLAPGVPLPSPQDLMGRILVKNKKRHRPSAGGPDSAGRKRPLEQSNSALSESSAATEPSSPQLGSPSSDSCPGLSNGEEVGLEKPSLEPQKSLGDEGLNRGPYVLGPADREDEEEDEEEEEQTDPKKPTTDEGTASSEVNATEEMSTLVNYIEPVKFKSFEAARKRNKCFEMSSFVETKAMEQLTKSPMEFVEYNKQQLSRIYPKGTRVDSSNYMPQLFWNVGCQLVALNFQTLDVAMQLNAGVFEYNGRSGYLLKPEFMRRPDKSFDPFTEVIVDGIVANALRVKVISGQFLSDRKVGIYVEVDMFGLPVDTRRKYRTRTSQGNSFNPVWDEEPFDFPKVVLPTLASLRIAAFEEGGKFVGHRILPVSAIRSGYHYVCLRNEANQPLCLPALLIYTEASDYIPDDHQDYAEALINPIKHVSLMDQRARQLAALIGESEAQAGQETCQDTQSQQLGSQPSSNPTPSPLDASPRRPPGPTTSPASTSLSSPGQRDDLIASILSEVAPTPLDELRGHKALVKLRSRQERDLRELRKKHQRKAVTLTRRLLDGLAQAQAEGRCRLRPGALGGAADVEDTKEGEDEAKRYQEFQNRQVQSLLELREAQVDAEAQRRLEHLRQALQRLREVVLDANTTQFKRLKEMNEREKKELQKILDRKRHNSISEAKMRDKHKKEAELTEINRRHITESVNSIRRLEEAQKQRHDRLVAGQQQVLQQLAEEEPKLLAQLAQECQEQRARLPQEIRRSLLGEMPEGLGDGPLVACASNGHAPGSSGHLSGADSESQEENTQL
PfM18AAP inh-1 – PfM18AAP inhibitors, malaria aminopeptidase, primary screen, biochemical, QFRET, recombinant enzyme. M18 aspartyl aminopeptidase (Plasmodium falciparum 3D7). 1.2% of 290,000 active. inhibition, % at 7.35 µM. AID 1822, 2009. H-Glu-NHMec fluorogenic cleavage;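 active = inhibition above the campaign mean inhibition over all tested compounds plus 3 SD, cut at about 28% in these data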;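 note: 0% = plate median of test compound wells and 100% = 2 mM ZnCl2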
GC-A act – GC-A stimulated cGMP production enhancers – HEK293 GC-A cells, cGMP TR-FRET, EC30 ANP, primary screen; activation, % at 10 µM; AID 1671463, 2021; 0.14% of 370,000 active; 0% at EC30 ANP, 100% saturating ANP; in the data active = activation above about 40%
PfM18AAP inh-2 – PfM18AAP inhibitors, malaria aminopeptidase, confirmation, biochemical, QFRET, recombinant enzyme, triplicate. shares compounds with PfM18AAP inh-1. H-Glu-NHMec fluorogenic cleavage. inhibition, % at 7.35 µM. 28% of 2,400 active;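 active = mean inhibition over replicate wells above the hit cutoff set for the earlier primary screen, cut at about 29% in these data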;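 note: 0% = median of test compound wells and 100% = 2 mM ZnCl2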
CTSL1 confirm – cathepsin L1 inhibitors, retest, confirmation, counter-screen for PFM18AAP inhibitor project, biochemical, QFRET, triplicate | shares compounds with PfM18AAP inh-1 | purified cathepsin L1, Z-Leu-Arg-MCA fluorescence | inhibition, % at 5.96 µM | 2,400 tested, under 10 active | AID 2178, 2009;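 active = average inhibition across replicates above the hit cutoff set in the earlier primary screen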;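 note: 0% = median of test compound wells and 100% = Z-Phe-Ala-diazomethylketone 1 µM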
* = called active by the depositor; i = inactive; / = no result shown.

SMILES	PLCg1 inh	GC-B act	Rce1 inhib	PLC-beta3 inh	PfM18AAP inh-1	GC-A act	PfM18AAP inh-2	CTSL1 confirm
CCN1C(=O)/C(=C\N(C)C)S/C1=N\S(=O)(=O)c1ccc(C)cc1	2.9	-0.9	i	7.5	6.0	1.8	/	/
COc1cccc(-c2ccc(CC[C@H]3O[C@H]4CC[C@@H](CO)O[C@H]4C[C@H]3NS(C)(=O)=O)cc2)c1	-1.5	-15.7	/	-1.8	/	-1.6	/	/
Cc1nn(-c2ccccc2)c2nc(N)c(C#N)c(-c3ccc(O)c(O)c3)c12	-16.7	1.7	i	-26.1	69.9*	4.7	47.9*	0.3
N#CCC(=O)N/N=C/c1ccc(OC2CSC2)cc1	2.8	-5.2	i	3.5	40.2*	4.6	-12.3	0.4
CCn1c(=O)n(CC)c2cc(N3CCCC3)c(NC(=O)c3ccc(F)cc3)cc21	-64.8	-3.1	i	-100.8	34.9*	0.2	-54.0	5.1
COc1ccc(S[C@]2(C(=O)N(C)C)CC(=O)N[C@@H]2c2ccc(OC)cc2)cc1	-3.8	-1.9	/	-1.2	/	-2.9	/	/
Cc1cc(C)c2c(N)c(C(=O)NNC(=O)c3ccccc3)sc2n1	-425.9	-2.0	i	i	43.6*	1.8	11.8	-0.6
Cc1cc(C)c2c(N)c(C(=O)NN)sc2n1	-73.7	-7.7	i	-119.5	11.1	-5.3	/	/
CCOC(=O)c1c(C)n(C)c2ccc(OC(=O)c3ccc(N4C(=O)CCC4=O)cc3)cc12	-1.1	11.4	i	-0.3	56.6*	4.7	-57.7	2.1
Cc1cc(NN)nc(NS(=O)(=O)c2ccc(Cl)cc2)n1	-2.8	0.4	i	-5.6	37.4*	-0.2	21.7	-1.1
CC(C)CN(C(=O)COC(=O)c1ccc2ccccc2n1)C1CCS(=O)(=O)C1 (stereo not drawn)	0.2	-0.5	i	1.5	-13.5	-2.1	/	/
CCOc1ccc(C=NNc2ccc(S(=O)(=O)Nc3ccccc3C(=O)O)cc2[N+](=O)[O-])cc1	/	-2.5	/	/	/	-3.9	/	/
COc1ccc(OC)c(S(=O)(=O)N(CC(=O)NC2CCC(C)CC2)c2cc(C)cc(C)c2)c1 (stereo not drawn)	-1.4	-5.4	/	-3.6	/	-13.2	/	/
COc1ccc(Br)cc1CNc1ccc(O)cc1	-54.9	-7.7	/	-70.5	42.0*	1.2	-23.8	-3.2
CCCCc1ccc2nc(NC(=O)c3ccc(Br)o3)sc2c1	-86.8	-12.3	/	-126.3	/	-2.0	/	/
O=C(CN1CCOCC1)Nc1c(C(=O)C2CC2)oc2ccccc12	0.0	0.6	i	1.1	-1.3	4.8	/	/
CN(C)c1ccc(CNc2ncn[nH]2)cc1	0.6	3.0	i	1.7	36.9*	-8.4	-8.9	-1.5
O=C(CCc1ccccc1-c1ccccc1CCNC(=O)c1c(F)cccc1F)NCc1ccccc1	4.7	-2.8	/	0.2	/	-5.2	/	/
CC1CN(Cc2nc3c(c(=O)n(C)c(=O)n3C)n2Cc2ccccc2)CC(C)O1 (stereo not drawn)	1.4	-0.6	i	-5.4	55.4*	-2.7	-55.1	1.2
Clc1ccc([C@H]2OC[C@@]3(CNCc4ccc5c(c4)OCO5)CS[C@H](c4ccc(Cl)cc4)N23)cc1	3.7	-5.0	/	0.9	/	-19.0	/	/
Cc1cccc(C(=O)NC(=S)NNC(=O)c2cccs2)c1	1.3	0.0	i	2.5	33.5*	2.2	-27.5	1.7
Cc1ccc(OCCCC(=O)NNC(=O)c2ccncc2)cc1	1.5	-3.9	i	-4.1	/	5.4	/	/
CNC(=S)n1cnc(N)n1	6.3	8.0	i	-3.5	39.5*	0.0	-33.8	0.3
CN(Cc1ccccc1)C(=O)OCc1cn(Cc2ccc(F)cc2F)nn1	-2.9	6.0	/	0.0	/	5.3	/	/
Cc1[nH]c2ccccc2c1/C=N/Nc1ccc([N+](=O)[O-])cc1	-12.5	-11.0	i	-15.9	34.4*	-11.2	-41.0	2.1
SMILES	PLCg1 inh	GC-B act	Rce1 inhib	PLC-beta3 inh	PfM18AAP inh-1	GC-A act	PfM18AAP inh-2	CTSL1 confirm
COc1ccc(S(=O)(=O)N2CCCCCC2)cc1NC(=O)Cc1cc(OC)c(OC)c(OC)c1	-2.5	1.0	i	-0.3	4.1	1.6	/	/
CC(C)n1cc(C(=O)N2CCCC(N3CCN(c4ccc(F)cc4)CC3)C2)cn1 (stereo not drawn)	2.9	0.2	i	-3.6	2.9	2.5	/	/
O=C(CSc1cn[nH]n1)Nc1cccc(C(=O)O)c1	-1.2	2.5	i	-8.1	53.7*	0.7	11.6	-5.9
CCOC(=O)c1ccccc1NC(=O)COC(=O)c1ccc(C)c(S(=O)(=O)N2CCOCC2)c1	0.2	-3.3	i	1.1	-2.2	-0.6	/	/
CC(C)c1cc(C(C)C)c(S(=O)(=O)N2CCCC(C(=O)N3CCN(Cc4ccccc4)CC3)C2)c(C(C)C)c1 (stereo not drawn)	-2.2	-3.0	/	0.7	/	2.4	/	/
NC(=S)N/N=C1\CC(c2ccc3c(c2)OCCCO3)Oc2ccc(F)cc21 (stereo not drawn)	3.0	21.8	i	-2.7	-13.6	16.0	/	/
CC(=O)N1CCN(S(=O)(=O)c2ccc(C)cc2)C1c1ccc(N(C)C)cc1 (stereo not drawn)	7.9	-3.0	i	2.3	36.0*	-3.5	-26.7	-0.6
CC1(c2nnnn2-c2ccc3c(c2)OCCO3)CSCC(=O)N1CCc1c[nH]c2ccccc12 (stereo not drawn)	-0.3	-3.3	/	2.8	/	-6.2	/	/
Cc1nc2ccccn2c1-c1csc(Nc2ccc(C(=O)O)cc2)n1	-14.1	2.0	i	-29.7	42.9*	-4.8	22.7	-0.2
C/C(CC(=O)Nc1ccccc1C#N)=N\NC(=O)c1ccncc1	1.3	-1.5	i	-9.0	36.9*	3.7	-19.1	-4.5
O=[N+]([O-])c1ccc(-c2ccn[nH]2)o1	-0.5	-0.7	i	-1.1	40.2*	-0.4	-44.2	-8.6
CCc1c(O)c(-c2ccccc2)c(=O)n(-c2ccccn2)c1-c1ccccc1	-0.8	-2.6	i	-15.1	39.2*	5.2	-28.9	-1.5
Cc1ccc(NC(=O)COC(=O)CN2C(=O)C3CCCCC3C2=O)cc1S(=O)(=O)N1CCOCC1 (stereo not drawn)	2.3	2.3	i	-2.5	1.9	0.2	/	/
COC(=O)[C@]12C[C@H](CC(=O)NCc3ccccc3)C(=O)N(Cc3ccc(Cl)cc3Cl)C1=C[C@H](C(C)(C)C)O[C@@H]2C	1.3	-6.9	/	4.2	/	-3.4	/	/
CC(C)(N[C@@H](Cc1c[nH]c2ccccc12)C(=O)NCC(c1ccccc1)c1ccccc1)C(=O)NC1CCCCC1	2.1	-16.8	/	1.8	/	-17.1	/	/
CCN(CC)c1ccc(C(=O)N2CCN(Cc3ccccc3)CC2)cc1	6.5	-1.4	i	-2.4	3.1	1.0	/	/

Screening results as filed in PubChem BioAssay.
